Results published in PubChem BioAssay (Tox21).
Inconclusive results are not listed. Activity calls are given as the source filed them. Unless noted, the call rests on the fitted dose curve; in most records, active means well fitted curve in the direction sought with a large enough effect in the repeat runs; inconclusive means weak or mixed curves; inactive means flat fitted curve, though single readings scatter.

Key:
[1] = qHTS assay to test for compound auto fluorescence at 535 nm (green) in HEK293 cells (AID 720680)
[2] = qHTS assay to test for compound auto fluorescence at 460 nm (blue) in HEK293 cell free culture (AID 720681)
Summary of the method: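 Test compounds were pinned into cell-free culture medium (DMEM with 10% FBS) and fluorescence was read directly at Ex/Em 405/460 nm. Signals were expressed as fluorescence equivalents of triamterene, with DMSO vehicle as control.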

[3] = qHTS assay to test for compound auto fluorescence at 535 nm (green) in HEK293 cell free culture (AID 720682)
Summary of the method: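 DMEM + 10% FBS, cell-free; cpd or DMSO pinned in; Ex485/Em535 read; output as fluorescein-equivalent signal.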

[4] = qHTS assay to test for compound auto fluorescence at 590 nm (red) in HEK293 cell free culture (AID 720683)
Summary of the method: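 Tox21 10K library compounds were pinned into cell-free DMEM with 10% FBS and fluorescence was read at excitation 540 nm. Activity is expressed as Rose Bengal sodium equivalency.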

[5] = qHTS assay to test for compound auto fluorescence at 590 nm (red) in HepG2 cell free culture (AID 720684)
Summary of the method: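 Red fluorescence (540 nm excitation, 590 nm emission) was measured after compound transfer into cell-free MEM supplemented with 10% FBS. Values are equivalencies against Rose Bengal sodium.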

[6] = qHTS assay to test for compound auto fluorescence at 460 nm (blue) in HepG2 cell free culture (AID 720685)
Summary of the method: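 Compound (23 nL) or DMSO pinned into cell-free MEM with 10% FBS; blue fluorescence read at 405/460 nm excitation/emission, expressed as auto-fluorescence equivalency to triamterene.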

[7] = qHTS assay to test for compound auto fluorescence at 535 nm (green) in HepG2 cell free culture (AID 720686)
[8] = qHTS assay to test for compound auto fluorescence at 460 nm (blue) in HepG2 cells (AID 720687)
Summary of the method: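 Cells (2,000/well in MEM with 10% FBS) attached overnight at 37 C, then were exposed to compound or DMSO for 1 hr at 37 C, 5% CO2. Fluorescence read at Ex/Em 405/460 nm, expressed as triamterene-equivalent signal.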

[9] = target: Glucocorticoid receptor (Homo sapiens) (UniProt P04150); assay: qHTS assay to identify small molecule agonists of the glucocorticoid receptor (GR) signaling pathway (AID 720691; active means well fitted activation curve with a large enough effect in the signal ratio in the repeat runs, not every such curve was filed as active; the % refers to the signal ratio)
Chain of Glucocorticoid receptor (Homo sapiens) (P04150 whole entry, looked up): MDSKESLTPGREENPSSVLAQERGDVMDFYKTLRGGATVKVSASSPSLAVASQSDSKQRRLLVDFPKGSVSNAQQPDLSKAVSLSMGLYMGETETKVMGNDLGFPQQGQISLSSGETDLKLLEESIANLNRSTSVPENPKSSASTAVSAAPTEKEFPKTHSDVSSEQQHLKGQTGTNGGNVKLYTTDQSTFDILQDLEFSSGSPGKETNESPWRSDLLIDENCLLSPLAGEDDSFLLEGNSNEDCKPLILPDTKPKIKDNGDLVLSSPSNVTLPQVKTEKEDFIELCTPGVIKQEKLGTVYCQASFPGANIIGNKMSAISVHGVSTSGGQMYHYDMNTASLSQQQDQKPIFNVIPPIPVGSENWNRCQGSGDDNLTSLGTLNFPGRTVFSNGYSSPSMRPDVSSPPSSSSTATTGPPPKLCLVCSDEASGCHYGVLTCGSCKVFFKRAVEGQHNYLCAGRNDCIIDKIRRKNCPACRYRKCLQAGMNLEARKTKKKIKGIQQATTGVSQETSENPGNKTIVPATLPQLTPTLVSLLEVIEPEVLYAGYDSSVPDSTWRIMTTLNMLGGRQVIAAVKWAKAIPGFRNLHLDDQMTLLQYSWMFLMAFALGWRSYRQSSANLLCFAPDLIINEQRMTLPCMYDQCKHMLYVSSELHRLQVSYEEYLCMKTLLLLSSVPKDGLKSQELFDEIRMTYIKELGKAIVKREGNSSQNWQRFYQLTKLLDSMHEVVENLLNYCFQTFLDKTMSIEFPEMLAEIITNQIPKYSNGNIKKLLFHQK
Summary of the method: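 Fluorescence intensity from LiveBLAzer B/G FRET substrate (2 h, room temperature) reports beta-lactamase expression driven by the glucocorticoid response element in GR-bla HeLa cells after 18 h compound exposure at 37 C.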

[10] = target: Glucocorticoid receptor (Homo sapiens) (UniProt P04150); assay: qHTS assay to identify small molecule antagonists of the glucocorticoid receptor (GR) signaling pathway (AID 720692; active means well fitted inhibition curve with a large enough effect in the signal ratio in the repeat runs, not every such curve was filed as active; the % refers to the signal ratio)
Summary of the method: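 HeLa GR-bla cells; cmpd + dex 5 nM final, 18 h 37 C; LiveBLAzer B/G FRET substrate 2 h RT; fluorescence intensity read. Antagonist mode, qHTS.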

Measured: Potency

C[C@H](CN1CCCC1)C(=O)c1ccc(C(F)(F)F)cc1
inactive: [1] | [2] | [3] | [4] | [5] | [6] | [7] | [8] | [9] | [10]

Clc1cc(Cl)c2c(c1)N=C1CCCCCN1C2
inactive: [1] | [2] | [3] | [4] | [5] | [6] | [7] | [8] | [9] | [10]

O=c1[nH]nc(-c2ccc([N+](=O)[O-])o2)o1
inactive: [1] | [2] | [3] | [4] | [5] | [6] | [7] | [8] | [9] | [10]

CCCCCCCCCCCC(=O)OCC
inactive: [1] | [2] | [3] | [4] | [5] | [6] | [7] | [8] | [9] | [10]

SCCOCCOCCS
inactive: [1] | [2] | [3] | [4] | [5] | [6] | [7] | [8] | [9] | [10]

CCC1=C(C)CN(C(=O)NCCc2ccc(S(=O)(=O)NC(=O)NC3CCC(C)CC3)cc2)C1=O (centres undefined)
inactive: [1] | [2] | [3] | [4] | [5] | [6] | [7] | [8] | [9] | [10]

C=C[Si](OCC)(OCC)OCC
inactive: [1] | [2] | [3] | [4] | [5] | [6] | [7] | [8] | [9] | [10]

CCCOC(C)=O
inactive: [1] | [2] | [3] | [4] | [5] | [6] | [7] | [8] | [9] | [10]

S=c1[nH][nH]c(=S)s1
inactive: [1] | [2] | [3] | [4] | [5] | [6] | [7] | [8] | [9] | [10]

O=C(OCCOCCOCCOC(=O)c1ccccc1)c1ccccc1
inactive: [1] | [2] | [3] | [4] | [5] | [6] | [7] | [8] | [9] | [10]

CCOC(=O)CC(O)(CC(=O)OCC)C(=O)OCC
inactive: [1] | [2] | [3] | [4] | [5] | [6] | [7] | [8] | [9] | [10]

Cc1ccc(NC=O)c(C)c1
inactive: [1] | [2] | [3] | [4] | [5] | [6] | [7] | [8] | [9] | [10]

CCCC1CCOC(C)S1 (centres undefined)
inactive: [1] | [2] | [3] | [4] | [5] | [6] | [7] | [8] | [9] | [10]

COc1ccc(CN(CCN(C)C)c2ncccn2)cc1
inactive: [1] | [2] | [3] | [4] | [5] | [6] | [7] | [8] | [9] | [10]

N#Cc1ccc(CC(=O)c2cccc(C(F)(F)F)c2)cc1
inactive: [1] | [2] | [3] | [4] | [5] | [6] | [7] | [8] | [9] | [10]

CCOc1ccc2c(c1)C(C)CC(C)(C)N2 (centres undefined)
inactive: [1] | [2] | [3] | [4] | [5] | [6] | [7] | [8] | [9] | [10]

O=C(O)c1cc(C(=O)O)cc([N+](=O)[O-])c1
inactive: [1] | [2] | [3] | [4] | [5] | [6] | [7] | [8] | [9] | [10]

O=C(O)c1ccccc1[N+](=O)[O-]
inactive: [1] | [2] | [3] | [4] | [5] | [6] | [7] | [8] | [9] | [10]

Cc1c(Cl)cccc1[N+](=O)[O-]
inactive: [1] | [2] | [3] | [4] | [5] | [6] | [7] | [8] | [9] | [10]

C1=COCCC1
inactive: [1] | [2] | [3] | [4] | [5] | [6] | [7] | [8] | [9] | [10]

COC(=O)Cc1cccc2ccccc12
inactive: [1] | [2] | [3] | [4] | [5] | [6] | [7] | [8] | [9] | [10]

CCCN(C1CCN(C(=O)C2CCNCC2)CC1)[C@@H]1CCc2ccc(OC)cc2C1
inactive: [1] | [2] | [3] | [4] | [5] | [6] | [7] | [8] | [9] | [10]

CC(C)Oc1ccccc1O
inactive: [1] | [2] | [3] | [4] | [5] | [6] | [7] | [9] | [10]
